# From PubChem BioAssay AID488857 (Sanford-Burnham Center for Chemical Genomics, 2010)
# Screen size: about 1,400 compounds; about 560 (40%) were called active. So high a share suggests a set chosen from earlier hits. The list shows a part of the results. Unmarked numbers belong to inactive results.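 The calls were made as follows: active = mean inhibition over duplicate tests at 10 µM above 50%; inactive = the rest.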
# Experiment: ASC/caspase-1 reporter retest in S. cerevisiae at one dose, specificity check for NALP1 project (AID 488857)
# Conditions: S. cerevisiae ASC/Caspase-1, beta-galactosidase luminescence, 24 h; at 10 µM; stronger effect = higher value
row,Structure (SMILES),inhibition
1,COc1cccc(OCc2ccc(C(=O)NCC3CCCO3)cc2)c1 (stereo not given),48.8%
2,Cc1c(NC(=O)c2cc3c(s2)-c2ccccc2OC3)cccc1[N+](=O)[O-],72% (active)
3,CC(=O)c1ccc(S(=O)(=O)N2CCCC2)cc1,46.1%
4,N/C(Cc1ccccc1)=N\OC(=O)c1cccc2ccccc12,51.2% (active)
5,COc1ccnc(N2CCN(c3ccccc3)CC2)c1C#N,56.4% (active)
6,C=CCn1c(=O)c2ccc(C(=O)NCc3ccccc3)cc2n(Cc2ccccc2Cl)c1=O,36.4%
7,COc1ccc(OCCCC(=O)NCC(C)C)cc1,39.5%
8,Cc1ccsc1/C=N/NC(=O)c1ccco1,48.5%
9,CN1c2ccccc2Sc2cc(N)ccc21,87.7% (active)
10,Cc1ccc2nc(N(CCCN(C)C)C(=O)CCc3ccccc3)sc2c1,54.9% (active)
11,COC(=O)/C=C/C(=O)N1CCN(c2cccc(Cl)c2)CC1,62.8% (active)
12,CC(C)c1ccc(NCCC(=O)c2cccs2)cc1,42%
13,CC(=O)Nc1sc2c(c1-c1nc3ccccc3s1)CCN(C(C)C)C2,98% (active)
14,OC(CSc1c(Cl)cccc1Cl)CN1CCN(c2ccccc2F)CC1 (stereo not given),50.8% (active)
15,CCOC(=O)N1CCN(CC(O)COc2ccccc2C(C)(C)C)CC1 (stereo not given),44.2%
16,CC(OC(=O)Cc1c(F)cccc1Cl)C(=O)NCCC1=CCCCC1 (stereo not given),46.8%
17,Cc1noc(C)c1S(=O)(=O)N1CCC(C(=O)N2CCC(N3CCCCC3)CC2)CC1,23.3%
18,COc1ccccc1C(C[N+](=O)[O-])c1c(N)n(C)c(=O)n(C)c1=O (stereo not given),99.8% (active)
19,COC(=O)c1ccc(Cn2cnc3c(cnn3-c3ccc(Cl)cc3)c2=O)o1,35.1%
20,O=C(COC(=O)CCSc1ccccc1)NCc1ccccc1Cl,29.2%
21,Cc1ccc(CC(=O)Nc2ccccc2-c2ccccc2)cc1C,34.3%
22,Cc1ccc(/C(COc2ccccc2O)=N\O)cc1,47.8%
23,O=c1c(Br)c(N2CCCC2)cnn1-c1ccccc1,64.9% (active)
24,NC(C(=O)O)C1CC(Cl)=NO1 (stereo not given),59.1% (active)
25,S=C(NCCc1ccccc1)Nc1ccc(Br)cc1,90.7% (active)
26,CCOC(=O)C1CCCCN1Cc1cccc(F)c1 (stereo not given),27.4%
27,O=C(CCCN1C(=O)c2ccccc2C1=O)Oc1ccc(Cl)cc1,31.9%

row,Structure (SMILES),inhibition
1,O=C1CC(Sc2nnnn2-c2ccccc2)C(=O)N1c1cccc(Cl)c1 (stereo not given),47.4%
2,C=C(C)C(=O)Nc1nnc(-c2cccs2)s1,36.6%
3,Nc1c2c(nc3sc4c(c13)CCCC4)CCCCCC2,48.9%
4,O=C(CCSc1nc2cc(Cl)ccc2o1)N1CCOCC1,32.5%
5,CC(C)(C)C1=CC(=O)C(=O)C(C(C)(C)C)=C1,12.5%
6,CC1CN(C(=O)Nc2ccc3c(c2)OCO3)CC(C)O1 (stereo not given),27.1%
7,CCc1cccc2c(C(=O)COC(=O)c3ccccc3)c[nH]c12,43.6%
8,CSc1cc(N2CCOCC2)nc(-c2ccccc2Cl)n1,74.1% (active)
9,COC(=O)c1ccc(C(=O)OC)c(NC(=O)CN2CCN(c3ccccc3OC)CC2)c1,49.2%
10,CCOc1cc(-c2c(C)c(C)nc(N)c2C#N)ccc1O,49.5%
11,CCn1c(C(=O)N2CCc3ccccc3C2)cc2oc3ccccc3c21,44.5%
12,Cc1ccc(N2C(=O)c3ccc(C(=O)O)cc3C2=O)cc1C,37.3%
13,Cc1cc(C)cc(N2C(=O)CC(Sc3ncn[nH]3)C2=O)c1 (stereo not given),63.5% (active)
14,CC12CCC(C(=O)O)(C/C1=N\O)C2(C)C (stereo not given),21%
15,O=C(Nc1ccc(Cl)c(Cl)c1)c1ccncc1,44.9%
16,Cc1ccc(Nc2nnc(SCC(=O)Nc3ccc(S(=O)(=O)N4CCOCC4)cc3)s2)cc1,36%
17,COc1ccc(-c2cn3cccnc3n2)cc1Br,78.9% (active)
18,CC(=O)c1ccc(NC(=O)Nc2ccc(Cl)cc2)cc1,44.4%
19,O=C(Nc1ccc2oc(-c3ccccc3)nc2c1)c1ccco1,96.3% (active)
20,CC(=O)n1cc(-c2ccncc2)c2ccccc21,52.4% (active)
21,O=C(Nc1ccc2c(c1)CCC2)c1ccccc1,71.7% (active)
22,CCN1/C(=C/C=C/C=C/c2sc3ccccc3[n+]2CC)Sc2ccccc21,41%
23,Cc1nc(NC(=O)/C=C/c2ccccc2)n[nH]1,48.2%
24,CCN1CCN(C(=O)N[C@@H](C(=O)N[C@@H]2C(=O)N3[C@@H]2SC(C)(C)[C@@H]3C(=O)O)c2ccccc2)C(=O)C1=O,39.1%
25,CCOc1ccc2nc(SC3CC(=O)N(c4cccc(OC)c4)C3=O)sc2c1 (stereo not given),85% (active)
26,CCOC(=O)c1sc(=S)n(-c2ccc(OC)cc2)c1C,48.9%
27,CN(C)/C=N/n1cnc2ccccc2c1=O,32%

row,Structure (SMILES),inhibition
1,Cc1ccc(S(=O)(=O)c2nc(Nc3ccccc3)sc2Cl)cc1,69.3% (active)
2,O=C(Nc1ccc2nc3ccccc3nc2c1)c1ccccc1,90.7% (active)
3,COc1ccccc1N1C(=O)C2CCC(c3ccccc3)CC2C1=O (stereo not given),27.9%
4,COc1ccc(CNCCC(c2ccc(F)cc2)c2ccc(OC)cc2)cc1 (stereo not given),61.4% (active)
5,Cc1ccc(C(=O)/C=C/c2ccc3c(c2)OCO3)o1,32.1%
6,CN(C)c1ccc(/C=C/c2ccc3ccccc3[n+]2C)cc1,96.8% (active)
7,CCN(c1ccccc1)S(=O)(=O)c1cc(NC(=O)Nc2ccccc2C#N)ccc1Cl,30.4%
8,O=C1CCCc2ccccc2N1Cc1ccc(Cl)cc1Cl,31.8%
9,COc1ccccc1N1CCN(CCCCOc2cccc3ccccc23)CC1,63.3% (active)
10,CC(C)(C)n1nc(-c2ccc(F)cc2)c2c(N)ncnc21,97.5% (active)
11,CCCc1[nH]nc2c1C(c1ccoc1)C(C#N)=C(N)O2 (stereo not given),43.1%
12,CN(C)CCCN(C(=O)c1ccc2c(c1)CCCC2)c1nc2ccc(F)cc2s1,61.3% (active)
13,COc1ccc(C(=O)C2CCCN(C(=O)Cn3nc(C)cc3C)C2)cc1F (stereo not given),46.8%
14,Cc1ccccc1-c1ccc(C(=O)Nc2cccc(F)c2)o1,56.5% (active)
15,Cc1noc2ncc(C(=O)c3cc(F)ccc3O)cc12,27.6%
16,CC1=NNC(=O)/C1=C\c1cn(-c2ccccc2)nc1-c1cccs1,89.6% (active)
17,COc1ccc(/C=N/OC(=O)Nc2ccccc2)cc1[N+](=O)[O-],32.5%
18,COc1ccccc1C/C(N)=N/OC(=O)c1cccc([N+](=O)[O-])c1C,41.5%
19,O=C(NNC(=O)c1ccc(-c2ccccc2)cc1)Nc1ccc(F)cc1F,42.6%
20,CC1=C(OC(=O)c2ccc(Br)cc2)C(C)(C)C(c2ccccc2)OC1=O (stereo not given),22%
21,O=c1[nH][nH]c(-c2ccccc2O)c1C(C[N+](=O)[O-])c1ccc(Cl)cc1Cl (stereo not given),42.1%
22,CCC(Cc1ccccc1)NC(=O)C1CCN(S(=O)(=O)c2c(C)noc2C)CC1 (stereo not given),28.6%
23,O=C(Nc1ccc(Br)c(Cl)c1)C1CC1,51% (active)
24,O=C(CSc1nc(-c2ccccc2)cs1)Nc1cccc([N+](=O)[O-])c1,75.8% (active)
25,CCCCCOc1ccc(Br)cc1/C(C)=N/NC1=NCCN1,78.4% (active)
26,CCOC(=O)C1C(=O)Oc2ccc3ccccc3c2C1C1CCOC1=O (stereo not given),32.4%
27,CSc1ccc(S(=O)(=O)NCc2ccc(C)cc2)cc1,56% (active)

row,Structure (SMILES),inhibition
1,CCCc1cc(C(=O)Nc2cccc(Cl)c2)no1,81.6% (active)
2,O=C(Nc1ccc(C#Cc2ccccc2)cc1)C1CC1,73.2% (active)
3,COc1ccc(-c2csc3ncnc(Oc4cccc5ccc(C)nc45)c23)cc1,71.4% (active)
4,O=C(CCl)Nc1nc(-c2ccco2)c(-c2ccco2)s1,26.5%
5,O=C(Nc1ccc(Cl)cc1)C1=Cc2ccccc2OC1,65.8% (active)
6,CCCSc1ccc2nc(-c3ccccc3)cn2c1,88.8% (active)
7,O=C1Cc2ccccc2C(=O)N1OCc1ccc(Cl)cc1Cl,29.5%
8,COc1ccc(N(C)C2=NS(=O)(=O)c3ccccc32)cc1,29.7%
9,O=C1/C(=C/c2ccco2)Cc2ccccc21,48.4%
10,O=C(Nc1ccc2c(c1)Cc1ccccc1-2)c1ccncc1,74.5% (active)
11,NC(=O)c1ncc(C(F)(F)F)cc1Oc1ccc(C(F)(F)F)cc1,42.5%
12,CC(C)(C)c1ccc(COn2c(=O)c(-c3ccco3)[n+]([O-])c3ccccc32)cc1,39.7%
13,CNCc1ccccc1Sc1cc(O)ccc1O,24.2%
14,NC(=O)/C=C\C(=O)Nc1cccc(C(F)(F)F)c1,72.8% (active)
15,Cc1ccc2nc(N(CCCN(C)C)C(=O)c3sc4ccccc4c3Cl)sc2c1,31.8%
16,C=CCSc1nsc(NC(=O)Nc2ccc(F)cc2)n1,98.9% (active)
17,CCOc1ccc(OCCSc2nc3ccccc3o2)cc1,44.1%
18,CCOc1ccccc1N1CCN(C(=O)CCCc2nc3ccccc3s2)CC1,48.7%
19,Cc1cc(C)cc(NS(=O)(=O)c2ccc(NC(=O)C3CCCCC3C(=O)O)cc2)c1 (stereo not given),26.8%
20,COc1cc(NC(C)CCCN)c2ncccc2c1Oc1ccccc1 (stereo not given),29.6%
21,CC(C)(CN1CCN(Cc2ccccc2)CC1)NS(=O)(=O)c1ccc(Cl)cc1,41.8%
22,CC(C)C(=O)c1cc2c(cc1NC(=O)Nc1cccc3ccccc13)OCCO2,49.3%
23,Cc1ccc2occ(C(=O)c3ccco3)c(=O)c2c1,84% (active)
24,O=C(CCC1CCCCC1)N1CCN(Cc2ccc3c(c2)OCO3)CC1,67% (active)
